# Measurements published in paper PMC4102417.
# Tested on: murine 3T3 fibroblasts
# Experiment: primary screen, percent viability or growth; higher = less effect of the substance
# Method: Similarly, for measuring the cytotoxicity concentration (CC50) for 3T3 fibroblast cells, cultures were incubated with drugs for 72 hours and developed using Alamar Blue (Alamar Biosciences Inc, Sacramento, CA) as previously described.
row,SMILES,Mammalian (3T3) cell % growth at 10 uM [%]
1,CCN(CC)CCOc1ccc(C(=C(Cl)c2ccccc2)c2ccccc2)cc1,100
2,C[C@@](Cc1ccc(O)c(O)c1)(NN)C(=O)O,17.7
3,C=C1c2c(Cl)ccc(O)c2C(O)=C2C(=O)[C@]3(O)C(=O)/C(=C(/N)O)C(=O)[C@@H](N(C)C)[C@@H]3[C@@H](O)[C@H]12.O=C(O)c1cc(S(=O)(=O)O)ccc1O,60.9
4,C[C@@H]1[C@H](O)[C@@H](C)/C=C/C=C/C=C/C=C/C=C/C=C/C=C/[C@H](O[C@@H]2O[C@H](C)[C@@H](O)[C@H](N)[C@@H]2O)C[C@@H]2O[C@](O)(C[C@@H](O)C[C@@H](O)[C@H](O)CC[C@@H](O)C[C@@H](O)CC(=O)O[C@H]1C)C[C@H](O)[C@H]2C(=O)O,89.7
5,CC(C)CCCC(C)C1CCC2C3CC(=O)C4CC(O)CCC4(C)C3CCC12C (stereo not shown),100
6,COc1c(-c2coc3cc4c(cc3c2=O)CC(O)C(C)(C)O4)ccc2c1C=CC(C)(C)O2 (stereo not shown),59
7,CCC(=C(c1ccccc1)c1ccc(OCCN(C)C)cc1)c1ccccc1,97
8,Clc1ccc2c(c1)C(N1CCNCC1)=Nc1ccccc1O2,98
9,O=c1cc(-c2ccccc2)oc2cc(O)cc(O)c12,43
10,CC1OC(OC2C(OC3CCC4(C)C(CCC5(C)C4CC=C4C6CC(C)(C)CCC6(C(=O)O)CCC45C)C3(C)CO)OCC(O)C2O)C(O)C(O)C1O (stereo not shown),6.8
11,Cc1coc2c1C(=O)C(=O)c1c-2ccc2c1CCCC2(C)C,44.3
12,CNc1ccc(C(=O)CC(O)CCC(C)C2OC(=O)CC(O)CC(=O)CC(O)CC(O)CC(O)CC(O)CC3(O)CC(O)C(C(=O)OC)C(CC(O[C@@H]4O[C@H](C)[C@@H](O)[C@H](N)[C@@H]4O)/C=C/C=C/C=C/C=C\C=C/C=C/C=C/C2C)O3)cc1 (stereo partly shown),97.3
13,COc1ccc2[nH]cc(CCN)c2c1.Cl,24.2
14,COC(=O)C1=C(C)NC(C)=C(C(=O)OCCN(C)Cc2ccccc2)C1c1cccc([N+](=O)[O-])c1 (stereo not shown),99.8
15,CCCCCCCC/C=C/CCCCCCCCOP(=O)([O-])OCC[N+](C)(C)C,93.7
16,CNC1CCC(c2ccc(Cl)c(Cl)c2)c2ccccc21.Cl (stereo not shown),100
17,COc1cc(O)c2c(c1)C(=O)c1cc(C)cc(O)c1C2=O,96.8
18,CC(=O)O[C@]1(C(C)=O)CC[C@H]2[C@@H]3C=C(Cl)C4=CC(=O)CC[C@]4(C)[C@H]3CC[C@@]21C,97.4
19,CC(C)=CCc1c2c(c3occ(-c4ccc(O)cc4)c(=O)c3c1O)C=CC(C)(C)O2,30.6
20,COc1cc(O)c2c(=O)cc(-c3ccc(OC)c(-c4c(O)cc(O)c5c(=O)cc(-c6ccc([O-])cc6)oc45)c3)oc2c1.[K+],4.2

row,SMILES,Mammalian (3T3) cell % growth at 10 uM [%]
1,CC1OC(=O)C(C(C)C)NC(=O)C(C(C)C)OC(=O)C(C(C)C)NC(=O)C(C)OC(=O)C(C(C)C)NC(=O)C(C(C)C)OC(=O)C(C(C)C)NC(=O)C(C)OC(=O)C(C(C)C)NC(=O)C(C(C)C)OC(=O)C(C(C)C)NC1=O (stereo not shown),16.4
2,c1ccc(-c2ccc(C(c3ccccc3)n3ccnc3)cc2)cc1 (stereo not shown),93.6
3,COC1=CC(=O)C(O)=C/C1=C\C=C\c1ccccc1,0.8
4,O=c1cc(-c2cc(O)c(O)c(O)c2)oc2cc(O)cc(O)c12,100
5,Cc1cc(/C=C/c2ccc3cc(N(C)C)ccc3[n+]2C)c(C)n1-c1ccccc1.O=C([O-])c1cc2ccccc2c(Cc2c(O)c(C(=O)O)cc3ccccc23)c1O,50
6,CN(C)CCCN1c2ccccc2Sc2ccc(Cl)cc21,99.3
7,CC(CC(O)C1OC1(C)C)C1CCC2(C)C3=CCC4C(C)(C)C(=O)CCC4(C)C3CCC12C (stereo not shown),100
8,CC(=O)[C@H]1CC[C@H]2[C@@H]3CC[C@H]4C[C@@H](O)CC[C@]4(C)[C@H]3CC[C@]12C,100
9,O=c1c(O)c(-c2ccc(O)c(O)c2)oc2c(O[C@@H]3O[C@H](CO)[C@@H](O)[C@H](O)[C@H]3O)c(O)cc(O)c12,100
10,COc1ccc(CCN2CCC(Nc3nc4ccccc4n3Cc3ccc(F)cc3)CC2)cc1,100
11,CC[C@@H](C(=O)[C@@H](C)[C@@H](O)[C@H](C)CCc1ccc(C)c(O)c1C(=O)O)[C@H]1O[C@](CC)([C@H]2CC[C@](O)(CC)[C@H](C)O2)C[C@@H]1C,50.1
12,C[C@H]1COC2=C1C(=O)C(=O)c1c2ccc2c1CCCC2(C)C,87
13,CNCCC=C1c2ccccc2CCc2ccccc21,100
14,CCC1(O)CC(O)c2c(cc3c(c2O)C(=O)c2c(O)ccc(O)c2C3=O)C1C(=O)OC (stereo not shown),46.5
15,COc1c(C)c2c(c(O)c1C/C=C(\C)CCC(=O)O)C(=O)OC2,97.2
16,CN1CCC(=C2c3ccccc3Sc3ccccc32)CC1,98.5
17,COc1cc2c(cc1OC)C1C(=O)c3ccc4c(c3OC1CO2)CC(C(C)C)O4 (stereo not shown),19.3
18,COC(=O)c1cc(O)c(=O)c2c(O)c(O)ccc2c1,92.2
19,Cc1nc2ccccn2c(=O)c1CCN1CCC(C(=O)c2ccc(F)cc2)CC1,91.6
20,Clc1ccc(C(OCCN2CCCCC2)c2ccccc2)cc1 (stereo not shown),100
